# Test results from PubChem BioAssay (NCI).
# Compounds without any hit were thinned out: in the full panel of roughly 83,000, 20% have a hit.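 The test compound was applied at a single concentration to cells in 96-well plates for 48 hours, and percent growth was recorded.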 Unmarked numbers belong to inactive results. Activity calls are given as the source filed them. How the source made its calls: active means growth percent below 10; inactive means the rest.
# System: RXF 393 renal
# Experiment: NCI-60 one-dose screen, 48 h (100 = growth as untreated, 0 = no growth, -100 = all killed)
# Conditions: 10 µM unless noted
row,Structure (SMILES),growth
1,C=C1C(=O)O[C@H]2[C@H]1CC/C(COC(=O)NCCc1c[nH]c3ccccc13)=C\CC[C@@]1(C)O[C@@H]21,-89.3% (active)
2,C/C(=N\Nc1cc(C)c2ccccc2n1)c1ccccn1,-77.4% (active)
3,COC(=O)CNc1nc(N(C)O)nc(N(C)O)n1,47.2%
4,Cc1ccc(-c2nc([P+](c3ccccc3)(c3ccccc3)c3ccccc3)c(N3C[C@H]4C[C@H](C3)c3cccc(=O)n3C4)o2)cc1,79.8%
5,COC(=O)[C@]12CC[C@@H](C)[C@H](C)[C@@H]1C1=CC[C@@H]3[C@@]4(C)CC(=O)[C@H](OC(=O)c5ccco5)[C@@]5(C)COC(=C45)C[C@@]3(C)[C@]1(C)CC2,44.5%
6,COc1ccc(/C=C/C(=O)NCC(C)O)cc1 (configuration not stated),90.7%
7,Cc1nn(-c2ccc(Cl)cc2)c(=O)n1CCn1cnc2ccccc21,107%
8,CN1CCN(CCOc2ccc(-c3cnc4c(-c5ccccc5F)cnn4c3)cc2)CC1,50%
9,O=C(NO)c1ccc(Cn2c(=O)n(-c3ccccc3)c(=O)c3ccccc32)cc1,-13.1% (active)
10,CCC(CC)C(=O)OC(C)COc1ccc(C(C)(C)C)cc1 (configuration not stated),113%
11,Nc1ccc(Cl)cn1,113%
12,CN1CCN(CCOc2ccc(-c3cnc4c(-c5cccc(F)c5)cnn4c3)cc2)CC1,66.3%
13,CCCC1CCCCN1C(=O)OCC(C)C (configuration not stated),119%
14,O=S(=O)(NCCNc1cc(-c2cn(-c3ccccc3)nc2-c2cccc(O)c2)ccn1)c1cccc(F)c1,62.3%
15,Cc1cccc(C)c1NC(=O)CSC(=S)N1CCCCC1,111%
16,O=C(/C=C/c1cccc(O)c1)c1ccccc1O,89.9%
17,O=C(NO)c1ccc(Cn2c(=O)n(CCc3ccc(O)cc3)c(=O)c3ccccc32)cc1,29.8%
18,COc1ccc(O)c(-c2cc(-c3ccc(Cl)cc3)c(C#N)c(=O)[nH]2)c1,84.5%
19,CCC(=O)c1c(C)[nH]c(C)c1C,80.4%

row,Structure (SMILES),growth
1,COc1cc(-c2cc3ncccc3c3nc(OCCN(C)C)c4cccnc4c23)cc(OC)c1OC,-72.1% (active)
2,O=C(/C=C/c1cccc2ccccc12)Nc1ncc(Cc2ccccc2)s1,-10% (active)
3,CC(C)/C=C/CC[C@](C)(O)[C@H]1CC[C@]2(C)[C@@H]1CC[C@@H]1[C@@]3(C)C/C(=C/c4cccc(C(F)(F)F)c4)C(=O)C(C)(C)[C@@H]3CC[C@]12C,105%
4,O=C(NCN1C(=O)c2cccc3cccc(c23)C1=O)N1CCC(Cc2ccccc2)CC1,107%
5,COc1cnc2c(c1)C(=O)c1c-2n(CCCNCCN2CCOCC2)c(=O)c2cc([N+](=O)[O-])ccc12,-32.3% (active)
6,CCCCCCCC(=O)SCC/C=C/[C@@H]1CC(=O)NCc2cccc(n2)CN(Cc2ccc3ccccc3c2)CC(=O)N[C@@H](C(C)C)C(=O)O1,20.3%
7,Fc1ccc2nc(-c3cc(-c4ccc5c(c4)OCO5)n[nH]3)[nH]c2c1,63.1%
8,Cn1cc(-c2nc(-c3cn(C)c4ncccc34)cs2)c2cc(F)ccc21,30.8%
9,NCCn1cc(-c2nc(-c3c[nH]c4ncccc34)cs2)c2ccccc21,84.9%
10,COc1ccc(-c2cc(-c3c(C)oc4cc5occc5c(OC)c4c3=O)nc(N)c2C#N)cc1OC,61.6%
11,CN(C)c1ccc(N)c2ccccc12,111%
12,CN(C)CCCCC(C(=O)CBr)(c1ccccc1)c1ccccc1,-51.5% (active)
13,O=C1Nc2ccccc2/C1=C/c1cn(CCCn2c3ccccc3c(=O)c3ccccc32)c2ccccc12,104%
14,C=C(C)[C@@H]1CC[C@]2(C=NCCCNCCCCNCCCN)CC[C@]3(C)[C@H](CC[C@@H]4[C@@]5(C)CCCNC(C)(C)[C@@H]5CC[C@]43C)[C@@H]12,110%
15,CCCCn1c(-c2ccc(O)cc2)cn2c3c(=O)[nH]c(=O)n(C)c3nc12,74.9%
16,Cc1nn(-c2ccc(Br)cc2)c2nc3[nH]c(=O)[nH]c(=O)c3nc12,114%
17,Cc1cc2nc3c4cc(N)ccc4n(CCN(C)C)c3nc2cc1C,15.3%
18,COc1ccc(-c2nc3c(c(C)nn3-c3ccc(F)cc3)c(=O)[nH]2)cc1,82.8%
